The text below walks through data of ChEMBL document CHEMBL4513216, “Probing the Open Global Health Chemical Diversity Library for Multistage-Active Starting Points for Next-Generation Antimalarials” (ACS Infect Dis, 2020).

Among all 65,000 compounds or so, about 2,100 (3.2%) showed an effect of 50% or more. The median lay at about -52%. The entries come from a sample that favours strong results as a whole.

This assay concerns Plasmodium falciparum. Put plainly: Screen against P. falciparum Asexual Blood Stage (ABS), at 5uM. The class given is functional, Dd2. The following applies: tested at 5 uM.
For `CC(CNC1CCN(c2ccccn2)CC1)Oc1ccc(F)cc1` (centres undefined), the INHIBITION was 49.1%.
`N#Cc1cccnc1N1CCC(Nc2ccccc2)C1` (centres undefined): the INHIBITION was -76.7%.
For `CN(C(=O)Cc1ccccc1F)C1CCN(c2ccccn2)CC1`, the INHIBITION is recorded as -73.8%.
In the case of `CCN(Cc1ccccn1)Cc1cc(Cl)ccc1OC`, the INHIBITION is recorded as -28.3%.
For the compound `COc1ccc(CN2CCCn3cnc(COC(C)C)c3C2)cc1`, the INHIBITION is -12.6%.
As for `CCCc1ccc2oc(C(=O)N3CCCN(C)CC3)c(C)c2c1`, the INHIBITION stood at -22.2%.
Consider `Cc1ccc(S(=O)(=O)N2C[C@H]3C[C@H](NC(=O)c4ccccn4)[C@H]3C2)cc1`, for which the INHIBITION is given as -55.2%.
As for `Cc1ccc(N2N=C(C(=O)N(C)Cc3ccco3)NCC2=O)cc1`, the INHIBITION is reported as -13.2%.
Consider `Cc1ccc(C(CNCc2ncc[nH]2)N2CCOCC2)s1` (centres undefined), for which the INHIBITION was 34.5%.
As for `O=C(NCCNC1CCCCC1)c1cccs1`, the INHIBITION is given as -44.7%.
Take `CC(C)CN1C(=O)CCC12CCC(NC(=O)NCc1cccnc1)CC2` (centres undefined): the INHIBITION is reported as -167%.
Take `NC(=O)NCC(=O)N1C[C@@H]2CC[C@H]1CN(Cc1ccccc1)C2`: the INHIBITION was -9.53%.
Consider `Clc1ccc2cccnc2c1CN1CCCCC1Cn1cncn1` (centres undefined), for which the INHIBITION is 48.2%.
For `COc1ccc(F)c(CN2CCCC3(CCN(C4CCOCC4)C3)C2)c1` (centres undefined) the value was 3.41%; for `Cc1cc(NC(=O)CCn2nc(C)c3ccccc32)n(C(C)C)n1`, -75.1%; for `O=C(CSCC1CC1)N1CCCN(c2ccc(F)cc2)CC1`, -42.8%.
In the case of `CCOc1ncccc1CNC(=O)c1c(C)oc(C)c1C`, the INHIBITION stood at 58.4%.
As to `Cc1ncc(CN(C)CC(O)c2ccc(OC(F)(F)F)cc2)s1` (centres undefined), the INHIBITION was found to be 64%.
As for `COc1ccc(C2=CCN(C(=O)CN(CC(N)=O)C(C)C)CC2)cc1`, the INHIBITION is listed as -68.8%.
`Cn1ccnc1CN(Cc1ccccn1)Cc1ccccc1Cl`: the INHIBITION turned out to be 79.4%.
On to `CC(C)CC(=O)Nc1cccc(CNCc2cccs2)c1`, for which the INHIBITION was found to be -70.1%.
On to `CC(=O)N1[C@H](Cn2cncn2)C[C@@H]2CN(Cc3ccncc3)CC[C@@H]21`, for which the INHIBITION was determined as -149%.
In the case of `CN(C)CCCNC(=O)c1ccc(N(C)S(C)(=O)=O)cc1Cl`, the INHIBITION is recorded as -70.5%.
Consider `COc1ccccc1C1(CNc2cn[nH]c(=O)c2Cl)CCOCC1`, for which the INHIBITION was -28.1%.
As to `CC(=O)NCCN1CCC(c2cccs2)CC1`, the INHIBITION was 6.31%.
Next, `Cc1cc2n(n1)CC(CNC1CCN(CCc3ccccc3)CC1)CN2` (centres undefined): 68.6%.
Take `Cc1nc(C)n(C2CCCN(C(=O)COc3ccccc3)C2)n1` (centres undefined): the INHIBITION is listed as -30.7%.
For `Cc1ccc(CNCc2ccc(N3CCC(CO)CC3)nc2)c(C)c1` the value was -47.4%; for `Cc1ccc(C(=O)N2C[C@H]3CCC[C@@]3(COCC3CCOCC3)C2)o1`, -35.2%.
Turning to `CNC(=O)c1ccc(CN2CCN(C3=NCC(C)(C)S3)CC2)cc1`, the INHIBITION is recorded as -92%.
Turning to `CNc1cncc(C2CCCN2Cc2ccn(C)n2)n1` (centres undefined), the INHIBITION is listed as -1.9%.
Turning to `CN1CCCC1CCn1ccnc1-c1nc(-c2ccccc2)no1` (centres undefined), the INHIBITION was 57.6%.
As to `O=C(Nc1nccs1)NC1CCN(Cc2ccccc2)CC1`, the INHIBITION was 28.3%.
On to `Cc1cccc2c(CCNC(=O)[C@H](N)c3ccccc3)c[nH]c12`, for which the INHIBITION was 61.2%.
Consider `Cc1nc(CN2CCCC23CCN(c2nc4ccccc4s2)CC3)co1`, for which the INHIBITION was 9.68%.
For `Cc1csc(NC(=O)CN2CCc3c(nc(C4CC4)n3C)C2)n1` the value was -122%; for `CN(C)C1CCC2(CCN(Cc3nccn3C)CC2)c2ccccc21` (centres undefined), 24.3%.
In the case of `O=C(NCc1ccc2c(c1)CCCO2)c1ccc(C2CCNC2)cc1` (centres undefined), the INHIBITION is -95.6%.
Next, `CCC1c2ccccc2CCN1CCCS(C)(=O)=O` (centres undefined): -4.08%; `Cc1ccc(OCC(=O)NS(=O)(=O)c2cccnc2)cc1C`: -19.2%; `Cc1nc2cc(CNC(=O)C3CC(=O)N(C4CCCC4)C3)ccc2n1C` (centres undefined): -135%.
`COc1ccc(F)cc1-c1ccccc1CC1CNCCNC1=O` (centres undefined): the INHIBITION stood at 51.7%.
Regarding `C[C@@H]1CN(Cc2cc(C3CCCCC3)no2)CC[C@]1(C)O`, the INHIBITION is -6.78%.
`CN(CCc1ccncc1)CCc1nccs1`: the INHIBITION is listed as -102%.
Turning to `CNC(=O)CN1CCOCC2(CCCN(Cc3ccoc3)C2)C1` (centres undefined), the INHIBITION is recorded as 33.7%.
Consider `Cc1cc(C)c2nc(C)c(C(=O)N3CCC(N4CCCC4)CC3)cc2c1`, for which the INHIBITION stood at -39.3%.
Next, `CS(=O)(=O)N1CCN(C(=O)C2CSCCC(=O)N2)CC1` (centres undefined): -38.6%; `Cc1cc(C2CCCN(CC(=O)N3CCc4ccccc43)C2)n[nH]1` (centres undefined): -81.5%; `CCc1nc(C2CCCN2CCCS(=O)(=O)c2ccccc2)no1` (centres undefined): 48.7%.
Consider `Cc1[nH]c2ccccc2c1-c1ccnc(N[C@H](CO)CC(C)C)n1`, for which the INHIBITION amounted to 51.9%.
`Cc1nc(COC[C@@H]2CCC[C@@]23CN(C)CCO3)cs1`: the INHIBITION turned out to be 15.6%.
Next, `CC(O)(CN1CCC(O)CC1)c1cccc(C(F)(F)F)c1` (centres undefined): 58%; `CNC(=O)c1cc2c(nc1NCC(C)C)CCN(c1ncccn1)CC2`: -98.4%.
Consider `Cc1ccc(CNC(=O)c2cc(Cn3ccnc3C(C)C)[nH]n2)o1`, for which the INHIBITION is listed as -76.4%.
